# High-throughput results: PubChem BioAssay, Broad Institute
# The sample as a whole holds a higher share of hits than the screen did.
# Tgondii IFNg: T. gondii growth inhibition with IFN-gamma, primary screen, cell-based. Toxoplasma gondii growth in IFN-gamma-treated host cells; active compounds read low. activity change, negative = inhibition, % (concentration not given with the values). hit rate 3.8% among 69,000; in the data active = activity change below about -70%, passing the limit was not always enough;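 note: host cells are HeLa cells infected with Toxoplasma gondii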
# A number is an active result; . = inactive; ! = not active in a repeat.
SMILES,Tgondii IFNg
COc1ccc(-c2nc(Nc3ccc(F)cc3)c3ccccc3n2)cc1,.
CCNc1ccnc(-c2cccc3[nH]ccc23)n1,.
COc1ccc(-c2nn(CCC#N)c(=O)[nH]2)cc1,.
CC1CCCCN1C(=O)c1ccn(-c2ccc3ccccn23)n1 (centres undefined),.
CCC(=O)Nc1ccc(OCC(=O)N(C)Cc2sccc2C)cc1,.
COc1ccc(-c2noc(Cc3ccc(OC)c(OC)c3)n2)cc1,.
CCC(C)NC(=O)c1nc(-c2cccc(F)c2)n2c1CCCCC2 (centres undefined),-98
CN1CCO[C@H]2CN(C(=O)c3ccc4[nH]ccc4c3)CC[C@@H]2C1,.
C[C@H](CO)N1C[C@H](C)[C@H](CN(C)Cc2ccc(-c3ccccc3)cc2)Oc2ccc(N(C)C)cc2CC1=O,-83
COc1ccc(OC)c(S(=O)(=O)N2CCC3(CC2)Nc2cc(C)ccc2-n2cccc23)c1,.
Cc1ccc(Nc2cc(C)nc3c(C)cccc23)cc1,.
C=CCn1c(=O)c(C(=O)NCCc2cccc(OC)c2)c(O)c2ccccc21,.
CCc1ccc(Nc2nc(C(=O)NCc3ccccc3)nc3ccccc23)cc1,.
CN1CCN(c2nccc(CN3CCC(c4nnsc4S(C)(=O)=O)CC3)n2)CC1,.
Cc1nn(CCO)cc1CN1CCN(S(=O)(=O)c2ccccc2)CC1,.
Cc1ccoc1C(=O)N1CCC(O)(C(=O)O)CC1,.
COc1ccc2c(c1)C=C(CN(CCN(C)C)Cc1cccnc1)CO2,.
O=C(NCCc1csc2c1CCCC2)c1cn(CC2CCCNC2)nn1 (centres undefined),-78
CCOC(=O)Cn1c(-c2ccc(F)cc2)cc2cccnc21,.
c1cncc(OCC2CN(Cc3ccco3)Cc3nccn3C2)c1 (centres undefined),.
COc1ccc(C(=O)N(c2ccc(OC)cc2)C2(C(=O)NCc3ccccc3)CCN(C(C)=O)CC2)cc1,.
CCN1C(=O)CCc2cc(NC(=O)C3CCCC3)ccc21,.
Cc1ccc(C)n1CCN1CCN(C(=O)c2cccc(C(F)(F)F)c2)CC1,.
CO[C@H]1CN(C)C(=O)c2ccc(NC(=O)c3nc4ccccc4s3)cc2OC[C@H](C)N(Cc2cccnc2)C[C@H]1C,-113
CCOC(=O)c1cnc2c(-c3ccccc3)c(C(F)(F)F)sc2c1N1CCOCC1,-93
SMILES,Tgondii IFNg
C[C@H](CO)N1C[C@H](C)[C@H](CN(C)C(=O)Nc2cccc(F)c2)Oc2cc(C#CC3(O)CCCC3)ccc2S1(=O)=O,.
CCN(Cc1ccc(F)cc1)C(=O)CCc1ccc(O)cc1,.
CNC(=O)c1nc2c(s1)CCN(C(=O)NCc1ccccc1)CC2,.
FC(F)(F)C1CN(c2nc(-c3ccccc3)no2)CCO1 (centres undefined),.
CO[C@@H]1CN(C)C(=O)c2cc(NC(=O)c3nc4ccccc4s3)ccc2OC[C@@H](C)NC[C@H]1C,.
O=C(NCc1ccccn1)C1CCCN(C2CCN(C(=O)c3ccco3)CC2)C1 (centres undefined),.
Cc1c(C(=O)N2CCc3ccccc3C2)oc2ccc3c(c12)C(=O)CC1(CCCCC1)O3,.
Cn1cccc1C(=O)N1CCC2OCCN(c3cccnc3)C2CC1 (centres undefined),.
COc1cc2cc(CN3CCCC3c3nonc3C)c(=O)[nH]c2cc1OC (centres undefined),.
CCN1c2cc(C)ccc2-n2cccc2C12CCN(C(=O)Nc1cccc(C)c1)CC2,.
Nc1nnc(Sc2nc3c(Cl)cc(Cl)cc3s2)s1,-85.4
Cc1ccc(/C=C/C(=O)N2CCC(c3nc(C(=O)N4CCCCC4)c(C)o3)CC2)cc1,.
O=C(NCc1ccccc1)c1nc2c(s1)CCN(C(=O)c1ccncc1)CC2,-74
C=C1C2(C(=O)N3CCC(Oc4ccccc4F)CC3)CCC(C2)C1(C)C (centres undefined),.
COCCCN(C(=O)Nc1c(C)cccc1Cl)C1CCN(C)CC1,.
CCNS(=O)(=O)c1ccc(-c2oc3cc(S(=O)(=O)NCC)ccc3c2Cl)cc1,-78.1
Cc1c(C(=O)NCCCN2CC(C)CC(C)C2)oc2ccc3c(c12)C(O)CC1(CCCCC1)O3 (centres undefined),-112
CC1=C(C(=O)Nc2ccc(C)cc2C)C2(CCN(C(C)C)CC2)OC1=O,.
O=C(NCCc1csc(-c2ccccc2)n1)[C@H]1CCCN1S(=O)(=O)c1ccc(Cl)s1,.
CC(C)C(=O)Nc1ccc2cnn(CC3(O)CCN(C(=O)c4ccncc4)CC3)c2c1,.
Cc1ccc2occ(CN3CC4CCCN4C[C@H]3C)c(=O)c2c1 (some centres undefined),.
Cc1[nH]c2ccc(C(=O)N3CCC[C@]4(CCC(=O)N4)[C@H]3c3cccc(F)c3)cc2c1C,.
CSC1SCC2C(=O)N(C)C(C(C)C)C(=O)OCC(NC(=O)c3cnc4ccccc4n3)C(=O)NC(C)C(=O)N(C)C1C(=O)N(C)C(C(C)C)C(=O)OCC(NC(=O)c1cnc3ccccc3n1)C(=O)NC(C)C(=O)N2C (centres undefined),-77
O=C(c1ccn[nH]1)N1CCC2(CC(=O)N(c3ccccc3)C2)C1 (centres undefined),.
CN1CCCN=C1COC(=O)C(O)(c1ccccc1)C1CCCCC1 (centres undefined),-74!
SMILES,Tgondii IFNg
Brc1cccc(Nc2ncnc3cc4nc[nH]c4cc23)c1,.
O=c1[nH]nc2c(-c3ccccc3)c(-c3ccccc3)c(-c3ccccc3)nn12,-106
Cc1ccc(NC(=O)C(=O)NCCc2sc(-c3ccccc3)nc2C)cc1,.
O=C(CCn1cnc2c([nH]c3ccc(F)cc32)c1=O)NCc1ccncc1,.
CN(C)CCCN1c2ccccc2Sc2ccc(C(F)(F)F)cc21,-89.3!
Cc1ccccc1CNC(=O)c1c(O)c2cccnc2n(-c2cccc(F)c2)c1=O,.
N#CC[C@@H](C1CCCC1)n1cc(-c2ncnc3[nH]ccc23)cn1,.
Cc1nn(CC(=O)NCCCN2CCCC2)c(=O)c2nc(-c3ccccc3)sc12,.
CCOc1cc(-c2nc3ccc4ccccc4c3c3c2CCCC3)ccc1O,.
O=C1COc2ccc(C(O)C3CCN(C(=O)c4nsc(Cl)c4Cl)CC3)cc2N1 (centres undefined),.
O=C(Nc1ccc(CN2CCOCC2)cc1)c1cc2ccccc2o1,.
CC1CC(NC(=O)c2cc(C(F)(F)F)cc(C(F)(F)F)c2)CC(C)(C)C1 (centres undefined),.
Cc1ccc(C2(O)CCN(C(=O)c3ccc4c(c3)nnn4C)CC2)nc1,.
CCc1cccc(NC(=O)c2c(O)c3cccnc3n(-c3ccc(F)cc3)c2=O)c1,.
CCCCN1CCC(O)(c2cnc(OC)nc2OC)CC1,.
Cc1oc(-c2ccc(C(=O)NCCc3ccccc3)cc2)nc1CN1CCc2ccccc21,-126.9
CCC(=O)N1C[C@@H]2CN(c3ncccn3)CC[C@H]2C1,.
COc1cc(C)c2c(c1)C=CC1C2CCC2(C)C(O)CCC12 (centres undefined),.
COc1ccc(-c2nc(C)c(CCNS(=O)(=O)c3ccc(OC)c(OC)c3)s2)cc1OC,.
CCn1cc(CN2CCN(C(=O)c3cc4c(F)cccc4[nH]3)CC2)c(C)n1,-108
CCOC(=O)c1cccc(NC(=O)Nc2ccc(-c3nc(-c4ccc(C)cc4)co3)cc2)c1,.
C=CCOCc1nn(C(C)C)c2c1CCN(c1nccs1)C2,.
CCn1cc(CN2CCN(C(=O)c3ccnc(N4CCOCC4)c3)CC2)c(C)n1,.
Cc1ccccc1-c1ncc(CN2CCC(O)(CO)CC2)cn1,.
CN(C)C(=O)CN1C[C@@H]2CCN(C(=O)C3CCCO3)CC[C@H]2S1(=O)=O (some centres undefined),.
